# Laboratory results as given in PubChem BioAssay AID743279 (National Center for Advancing Translational Sciences (NCATS), 2014).
# Hit rate of the full screen: of about 360,000 compounds, about 17,000 (4.7%) were called active. Another 5% or so got no clear call; they are omitted. The entries come from a sample that favours actives as a whole. A number with no mark means an inactive call. Cut-off read from the data, not from the text of the source: active = activity change below about -50%; inconclusive = mostly about -30% to -49%; inactive = weaker than that.
# Experiment: qHTS for Inhibitors of Inflammasome Signaling: IL-1-beta AlphaLISA Primary Screen
# Details: THP-1 LPS/ATP IL-1B secretion, 16 h; at 57.5 µM, stronger effect = lower value
# How it was run: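 THP-1 cells pretreated 1 hr with compounds (up to 57.5 uM final), then stimulated with LPS (250 ng/mL final) plus ATP (1.25 mM final); secreted IL-1B measured by AlphaLISA after 16 hr, decreased signal indicating inhibition.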
# % is set by controls: 0 for no effect and ±100 for the full control effect.
row,SMILES,activity change
1,CCc1ccc([C@@H]2CC(=O)[C@@H]3CN(S(=O)(=O)c4ccc(C)cc4)[C@H](c4ccc(Cl)cc4)C[C@@H]3N2S(=O)(=O)c2ccc(C)cc2)cc1,9.82%
2,O=C(NCCO)c1cccc(-c2cccc3nccn23)c1,81.9%
3,Cc1nn(Cc2ccc(Cl)cc2)c(Cl)c1/C=N/NC(=O)c1cccnc1,-70.6% (active)
4,CC1CC(=O)N(CC(=O)Nc2cccc(Cl)c2)c2ccccc2S1(=O)=O (stereo not given),-6.86%
5,CC1=C[C@H]2Cc3cc(C)cc(C)c3S(=O)(=O)[C@@H]2C=C1,-1.95%
6,[O-][n+]1onc2c1CCc1[nH]c(-c3ccccc3)nc1-2,-66.3% (active)
7,O=C(NCc1nnc(SCC(=O)N2CCCCCC2)o1)c1ccc(F)cc1,22.8%
8,CC(=O)c1cccc(-c2cnc3c(NC=O)cc(-c4ccccc4Oc4ccccc4)cn23)c1,98.2%
9,O=C(Nc1ccc(N2CCCC2=O)cc1)c1cncc(Br)c1,1.56%
10,CCOC(=O)[C@@H]1[C@H]2COc3ccc(Br)cc3[C@H]2N2C(=O)N(c3ccc(Cl)cc3)C(=O)[C@@]12C,8.14%
11,O=C(Nc1ccc(-c2csc(Nc3cccc(C(F)(F)F)c3)n2)cc1)c1cccc(C(F)(F)F)c1,11.4%
12,CCS(=O)(=O)Nc1cccc(-c2cc(-c3ccccc3)c3cc(C)ccc3n2)c1,-99.4% (active)
13,Cc1ccc(/C=C2\CCn3c2nc2cc(C(=O)O)ccc2c3=O)c(C)c1,12.5%
14,CCCc1cc(=O)oc2c(C)c(OC(C)C(=O)NCC(O)c3ccccc3)ccc12 (stereo not given),-14.8%
15,Cc1ccc(Nc2nc(-c3ccc(O)cc3O)cs2)nc1,-66.7% (active)
16,N#C/C(=C(\O)C(F)(F)F)c1nnc2n1CCCCC2,11.5%
17,CCOC(=O)c1cnn(Cc2ccccc2Cl)c1N,0.436%
18,COc1cccc(OC)c1C(=O)N1CCN(Cc2ccccc2F)CC1,-14.9%
19,COc1cc(C(=O)NCC2(c3ccccc3)CCCC2)ccc1OC(C)C,-0.814%
20,COc1ccc(CNC(=O)COC(=O)C(CCSC)N2C(=O)c3ccccc3C2=O)cc1 (stereo not given),5%

row,SMILES,activity change
1,Nc1nc(NCc2ccccc2)n(-c2ccccc2)n1,4.19%
2,Cc1cc(N2CCOCC2)nc2ccc(NC(=S)N3CCN(Cc4ccccc4)CC3)cc12,-70.6% (active)
3,CS(=O)(=O)N(CC(=O)N1CCCCCC1)c1cccc(Cl)c1Cl,-9.4%
4,O=C(NCc1cccc(CNC(=O)Nc2cccc(O)c2)c1)Nc1cccc(O)c1,-13%
5,CCOC(=O)Nc1ccc(NC(=O)OCC)cc1,0.929%
6,COc1ccccc1-n1c(SCC(=O)Nc2ccc(Cl)cc2)nc(O)c(Cc2ccccc2)c1=O,0%
7,COc1cc(OC)cc(C(=O)NCCSCc2ccc(Cl)cc2)c1,0.652%
8,CNN/C(N=Cc1ccc([N+](=O)[O-])s1)=N\S(=O)(=O)c1cc(C)c(Cl)cc1SCc1ccccc1,-7.5%
9,Cc1oc2c(c1C(=O)N1CCOCC1)C(=O)c1ccccc1C2=O,-0.813%
10,O=C(Nc1ccc2c(c1)[C@@H]1C[C@@H](CC(=O)N3CCCCC3)O[C@@H](CO)[C@@H]1O2)NC1CCCCC1,7.94%
11,C=CCn1c(COc2ccc(F)cc2)nnc1SCC(=O)Nc1cccc(S(N)(=O)=O)c1,-56.5% (active)
12,S=C(c1ccccc1)N1CCCC1,9.49%
13,NC(=O)c1ncn([C@@H]2O[C@H](CNCc3cnc(N4CCOCC4)s3)[C@@H](O)[C@H]2O)n1,17.3%
14,Cc1cccc2cc(CN(Cc3nnnn3Cc3ccccc3)C3CCCC3)c(=O)[nH]c12,-64.3% (active)
15,CC(C)[C@@H](C(=O)OCC(=O)c1ccc2c(c1)NC(=O)CO2)N1C(=O)c2ccccc2C1=O,25.8%
16,Nc1nc(NC(=O)/C=C/c2ccc(F)cc2)nn1-c1ccccc1,-2.85%
17,Cc1cc(C)cc(NS(=O)(=O)c2ccc(Oc3ncc(C(F)(F)F)cc3Cl)cc2)c1,-75.1% (active)
18,Cn1cc(CN2CCC(C(O)CCc3ccccc3)CC2)c(-c2ccccc2F)n1 (stereo not given),-20.8%
19,Cc1ccc(S(=O)(=O)N(C)C)cc1NC(=O)c1n[nH]c(=O)c2ccccc12,-9.1%
20,O=C(COC(=O)c1ccc(S(=O)(=O)N2CCCCCC2)cc1)Nc1ccccc1C(F)(F)F,23%

row,SMILES,activity change
1,S=c1[nH]nc(/C=C/c2ccccc2)o1,-8.62%
2,O=C(Nc1ccc(S(=O)(=O)NCC2CCCO2)cc1)c1ccc(F)cc1 (stereo not given),11.6%
3,CC(=O)Nc1cccc(Nc2nc(-c3cccs3)nc3ccccc23)c1,-65.6% (active)
4,CSc1nc(-c2ccccc2)nc(C(Cl)Cl)n1,-99.1% (active)
5,Cc1cccc(Nc2ccccc2C(=O)NCc2ccco2)c1C,3.14%
6,CCNC(=O)C1(C)CCCN1C(=O)c1ccc(N(C)C)cc1 (stereo not given),15.5%
7,O=C(CSc1nc2nccnc2c(=O)n1Cc1cccs1)Nc1ccccc1F,2.93%
8,Cc1ccc(S(=O)(=O)N2CCC(=O)N([C@H](COCc3ccccc3)C(C)C)CC2)cc1,29.8%
9,COc1cccc(-c2cnc3c(NC(C)=O)cc(-c4cccc(NC(C)=O)c4)cn23)c1,10.8%
10,CN(CCc1ccccc1)C(=O)c1cccc(NC(=O)Cc2cccc(NC(=O)C3CCCN(C(=O)C4CCC4)C3)c2)c1 (stereo not given),-17.1%
11,Cc1ccc(NC(=O)COC(=O)CN2CCSC2=O)cc1F,4.94%
12,Cc1cc(C(=O)OCC(=O)N2c3ccccc3NC(=O)C2(C)C)c(C)n1-c1ccccc1,-78.6% (active)
13,COc1ccc(NC(=O)CCCOc2ccc(C(C)=O)cc2)cc1S(=O)(=O)N1CCCCC1,5.4%
14,Cc1ccc([C@H]2N[C@]3(CCCN(CC4CCCCC4)C3=O)[C@H]3C(=O)N(Cc4ccccc4)C(=O)[C@@H]23)cc1,-9.33%
15,Cc1nn(-c2ccccc2)c(C)c1NC(=O)CCl,-95% (active)
16,COc1ccc(Br)cc1CN(C)C(=O)C1CC(=O)N(C2CCCC2)C1 (stereo not given),-16.8%
17,O=C(Nc1ccccc1)N1CCN(C2c3ccccc3-c3ccccc32)CC1,-15.2%
18,C[C@@H]1CN([C@@H](C)CO)C(=O)CCCn2nncc2CO[C@@H]1CN(C)S(=O)(=O)c1ccc(-c2ccccc2)cc1,-3.91%
19,CC(C)c1cc(C(=O)O)n[nH]1,-10.8%
20,O=C(CSC1=NCCS1)Nc1nc(-c2ccccc2)cs1,-4.52%
